Results published in PubChem BioAssay.
Unmarked numbers belong to inactive results.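 How the source made its calls: active means inhibition at or above 50% relative to wild type and mutant plate controls; inactive means inhibition below 50%.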

Test: loss of swimming-algae plug formation – whole organism, Chlamydomonas reinhardtii, WT vs cilia-less mutant, absorbance, 96-well, primary screen (AID 463189);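 further: 0% = wild type cc124 cells in DMSO and 100% = ciliumless bld1 mutant cells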
Details: Chlamydomonas reinhardtii gravitaxis, OD600 absorbance, 2 days; at 10 µM; active compounds read high

SMILES | inhibition [%]
CCCOc1ccccc1-c1nc2n[nH]nc2c(=O)[nH]1 | -8.54
Nc1cc(=O)[nH]c(N)n1 | -17.2
OCc1cc(C(O)CNCCCCCCOCCCCc2ccccc2)ccc1O (centres undefined) | 6.68
O=C1CC2(CCCC2)CC(=O)N1CCCCN1CCN(c2ncccn2)CC1 | 3.65
